Assays:
Assay in all cases: DAPPL (digital affinity profiling via proximity ligation, sequencing); 10 mM Tris-HCl pH 7.5, 50 mM NaCl, 1 mM DTT, 4% glycerol, room temperature, 30 min; GST-TFs on glutathione beads, 16-mer random dsDNA library, 0.1% formaldehyde crosslink after washing; high values mean tight binding
FLI1 = target: T1, FLI1 (Homo sapiens, UniProt Q01543 1-452); conditions: protein: recombinant; tags: N-terminal GST; dsDNA, one strand shown
T1 sequence: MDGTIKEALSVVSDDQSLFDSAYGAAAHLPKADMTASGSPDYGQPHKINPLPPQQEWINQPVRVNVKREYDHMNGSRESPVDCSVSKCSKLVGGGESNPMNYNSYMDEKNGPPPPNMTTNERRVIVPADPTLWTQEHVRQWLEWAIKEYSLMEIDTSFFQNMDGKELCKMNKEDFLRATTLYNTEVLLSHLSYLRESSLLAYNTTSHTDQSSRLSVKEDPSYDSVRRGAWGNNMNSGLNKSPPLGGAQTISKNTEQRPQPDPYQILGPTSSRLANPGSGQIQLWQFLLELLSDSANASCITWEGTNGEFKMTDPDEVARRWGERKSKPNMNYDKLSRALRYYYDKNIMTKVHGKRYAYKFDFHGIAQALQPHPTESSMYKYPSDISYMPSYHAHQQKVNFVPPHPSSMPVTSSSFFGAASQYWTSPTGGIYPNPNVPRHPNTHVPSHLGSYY
In short: (§1)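 Binding signal is defined as a hexamer's read frequency for one factor over its frequency for the tag-only sample. To obtain reads, GST-fused human transcription factors were expressed in yeast, captured on glutathione beads, barcoded with DNA and pooled with that sample. Pools met 200 nmole of a 16-mer random double-stranded DNA library in Tris/NaCl/DTT/glycerol buffer for 30 min at room temperature before washing, 0.1% formaldehyde crosslinking, proximity ligation (BsaI/T4 ligase, 1 h, 37 °C), PCR and Illumina NextSeq500 sequencing.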

ELK1 = target: T2, ELK1 (Homo sapiens, UniProt P19419 1-428); conditions: protein: recombinant; tags: N-terminal GST; dsDNA, one strand shown
T2 sequence: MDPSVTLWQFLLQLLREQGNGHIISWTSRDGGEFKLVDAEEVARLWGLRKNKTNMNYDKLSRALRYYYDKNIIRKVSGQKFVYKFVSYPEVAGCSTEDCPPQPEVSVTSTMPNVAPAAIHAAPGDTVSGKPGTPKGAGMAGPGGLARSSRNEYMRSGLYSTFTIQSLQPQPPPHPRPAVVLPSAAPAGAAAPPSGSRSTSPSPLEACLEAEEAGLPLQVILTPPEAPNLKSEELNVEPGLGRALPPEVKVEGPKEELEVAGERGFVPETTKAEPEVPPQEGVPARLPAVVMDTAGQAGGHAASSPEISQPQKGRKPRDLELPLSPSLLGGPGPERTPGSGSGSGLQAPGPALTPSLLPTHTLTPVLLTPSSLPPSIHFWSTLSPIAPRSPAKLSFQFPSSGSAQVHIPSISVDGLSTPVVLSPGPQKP
In short: as §1

GABPA = target: T3, GABPA (Homo sapiens, UniProt Q06546 1-454); conditions: protein: recombinant; tags: N-terminal GST; dsDNA, one strand shown
T3 sequence: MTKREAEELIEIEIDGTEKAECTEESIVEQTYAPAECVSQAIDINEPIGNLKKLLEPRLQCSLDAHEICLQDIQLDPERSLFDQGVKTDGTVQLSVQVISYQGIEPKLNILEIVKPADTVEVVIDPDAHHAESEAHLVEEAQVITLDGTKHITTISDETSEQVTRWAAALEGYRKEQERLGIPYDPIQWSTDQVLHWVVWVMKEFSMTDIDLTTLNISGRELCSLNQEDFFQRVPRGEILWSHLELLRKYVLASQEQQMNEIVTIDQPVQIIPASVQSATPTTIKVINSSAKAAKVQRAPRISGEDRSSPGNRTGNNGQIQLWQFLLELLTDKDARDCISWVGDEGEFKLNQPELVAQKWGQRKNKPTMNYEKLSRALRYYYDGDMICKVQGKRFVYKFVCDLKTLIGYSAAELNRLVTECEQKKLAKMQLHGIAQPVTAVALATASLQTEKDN
In short: as §1

ERG = target: T4, ERG (Homo sapiens, UniProt P11308 1-479); conditions: protein: recombinant; tags: N-terminal GST; dsDNA, one strand shown
T4 sequence: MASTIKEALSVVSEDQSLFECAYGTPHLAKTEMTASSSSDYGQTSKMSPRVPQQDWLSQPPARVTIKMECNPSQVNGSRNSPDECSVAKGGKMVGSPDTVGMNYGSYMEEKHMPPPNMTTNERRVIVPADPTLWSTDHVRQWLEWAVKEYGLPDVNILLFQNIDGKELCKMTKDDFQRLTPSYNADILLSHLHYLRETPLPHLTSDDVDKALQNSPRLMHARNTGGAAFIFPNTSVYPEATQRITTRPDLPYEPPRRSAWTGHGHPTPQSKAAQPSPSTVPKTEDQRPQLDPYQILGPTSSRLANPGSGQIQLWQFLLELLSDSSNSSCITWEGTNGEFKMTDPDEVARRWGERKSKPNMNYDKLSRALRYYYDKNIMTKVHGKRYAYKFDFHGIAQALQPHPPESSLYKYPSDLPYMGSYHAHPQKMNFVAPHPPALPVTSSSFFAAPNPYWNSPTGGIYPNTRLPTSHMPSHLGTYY
In short: as §1

ELF1 = ELF1 (Homo sapiens, UniProt P32519 1-619); conditions: protein: recombinant; tags: N-terminal GST; dsDNA, one strand shown
In short: as §1

SPI1 = SPI1 (Homo sapiens, UniProt P17947 1-270); conditions: protein: recombinant; tags: N-terminal GST; dsDNA, one strand shown
In short: as §1

ETV5 = ETV5 (Homo sapiens, UniProt P41161 1-510); conditions: protein: recombinant; tags: N-terminal GST; dsDNA, one strand shown
In short: as §1

HSF1 = HSF1 (Homo sapiens, UniProt Q00613 1-529); conditions: protein: recombinant; tags: N-terminal GST; chain copies: 3; dsDNA, one strand shown
In short: as §1

SPIC = target: T5, SPIC (Homo sapiens, UniProt Q8N5J4 1-248); conditions: protein: recombinant; tags: N-terminal GST; dsDNA, one strand shown
T5 sequence: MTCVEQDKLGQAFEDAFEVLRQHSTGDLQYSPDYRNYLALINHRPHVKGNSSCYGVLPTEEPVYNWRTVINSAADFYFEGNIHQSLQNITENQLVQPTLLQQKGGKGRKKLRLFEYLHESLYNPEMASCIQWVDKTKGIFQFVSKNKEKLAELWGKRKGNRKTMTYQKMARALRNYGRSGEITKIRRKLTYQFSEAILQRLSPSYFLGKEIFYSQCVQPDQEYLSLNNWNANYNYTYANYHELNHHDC
In short: as §1

ELF4 = ELF4 (Homo sapiens, UniProt Q99607 1-663); conditions: protein: recombinant; tags: N-terminal GST; dsDNA, one strand shown
In short: as §1

ELK4 = target: T6, ELK4 (Homo sapiens, UniProt P28324-2 1-405); conditions: protein: recombinant; tags: N-terminal GST; dsDNA, one strand shown
T6 sequence: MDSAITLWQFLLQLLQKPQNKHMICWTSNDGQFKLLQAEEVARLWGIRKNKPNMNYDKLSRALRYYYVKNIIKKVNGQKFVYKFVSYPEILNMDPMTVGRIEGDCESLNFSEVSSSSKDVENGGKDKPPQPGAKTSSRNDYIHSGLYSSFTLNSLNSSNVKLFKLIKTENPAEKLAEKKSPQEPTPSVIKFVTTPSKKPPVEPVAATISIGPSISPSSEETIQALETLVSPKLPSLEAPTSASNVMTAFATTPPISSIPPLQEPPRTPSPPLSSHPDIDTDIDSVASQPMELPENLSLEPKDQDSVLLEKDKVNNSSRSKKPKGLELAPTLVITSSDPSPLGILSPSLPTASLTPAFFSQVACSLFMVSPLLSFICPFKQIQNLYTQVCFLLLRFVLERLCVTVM
In short: as §1

ETV2 = target: T7, ETV2 (Homo sapiens, UniProt O00321 1-342); conditions: protein: recombinant; tags: N-terminal GST; dsDNA, one strand shown
T7 sequence: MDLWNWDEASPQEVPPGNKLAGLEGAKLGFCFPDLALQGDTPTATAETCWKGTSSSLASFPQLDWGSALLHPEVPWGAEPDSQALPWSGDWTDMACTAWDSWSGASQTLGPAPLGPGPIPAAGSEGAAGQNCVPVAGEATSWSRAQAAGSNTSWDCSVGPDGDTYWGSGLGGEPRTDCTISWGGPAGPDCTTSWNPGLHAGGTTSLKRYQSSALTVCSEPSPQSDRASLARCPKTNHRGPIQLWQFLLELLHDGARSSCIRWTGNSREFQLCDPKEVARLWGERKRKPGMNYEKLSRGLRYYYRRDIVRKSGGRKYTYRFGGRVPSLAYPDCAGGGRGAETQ
In short: as §1

ETV1 = ETV1 (Homo sapiens, UniProt P50549 1-477); conditions: protein: recombinant; tags: N-terminal GST; dsDNA, one strand shown
In short: as §1

EHF = target: T8, EHF (Homo sapiens, UniProt Q9NZC4 1-300); conditions: protein: recombinant; tags: N-terminal GST; dsDNA, one strand shown
T8 sequence: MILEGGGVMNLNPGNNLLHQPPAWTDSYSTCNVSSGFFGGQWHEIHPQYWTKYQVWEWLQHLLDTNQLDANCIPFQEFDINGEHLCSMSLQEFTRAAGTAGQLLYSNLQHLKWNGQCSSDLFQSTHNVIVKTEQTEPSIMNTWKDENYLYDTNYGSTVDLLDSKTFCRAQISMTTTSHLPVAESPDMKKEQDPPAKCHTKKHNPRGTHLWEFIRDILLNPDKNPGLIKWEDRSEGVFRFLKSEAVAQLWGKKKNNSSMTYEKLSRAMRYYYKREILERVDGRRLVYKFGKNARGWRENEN
In short: as §1

ELK3 = target: T9, ELK3 (Homo sapiens, UniProt P41970 1-407); conditions: protein: recombinant; tags: N-terminal GST; dsDNA, one strand shown
T9 sequence: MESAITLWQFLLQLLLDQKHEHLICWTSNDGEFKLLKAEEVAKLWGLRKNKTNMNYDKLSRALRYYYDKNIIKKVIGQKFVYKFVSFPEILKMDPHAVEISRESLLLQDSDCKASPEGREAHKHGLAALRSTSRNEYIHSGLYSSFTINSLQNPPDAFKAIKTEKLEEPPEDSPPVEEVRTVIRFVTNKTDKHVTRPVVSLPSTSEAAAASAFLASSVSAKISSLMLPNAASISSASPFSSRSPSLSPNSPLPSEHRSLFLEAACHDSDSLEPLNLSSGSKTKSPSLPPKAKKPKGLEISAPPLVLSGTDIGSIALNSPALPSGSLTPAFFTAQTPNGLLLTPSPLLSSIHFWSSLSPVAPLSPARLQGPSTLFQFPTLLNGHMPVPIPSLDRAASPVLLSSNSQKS
In short: as §1

FEV = target: T10, FEV (Homo sapiens, UniProt Q99581 1-238); conditions: protein: recombinant; tags: N-terminal GST; dsDNA, one strand shown
T10 sequence: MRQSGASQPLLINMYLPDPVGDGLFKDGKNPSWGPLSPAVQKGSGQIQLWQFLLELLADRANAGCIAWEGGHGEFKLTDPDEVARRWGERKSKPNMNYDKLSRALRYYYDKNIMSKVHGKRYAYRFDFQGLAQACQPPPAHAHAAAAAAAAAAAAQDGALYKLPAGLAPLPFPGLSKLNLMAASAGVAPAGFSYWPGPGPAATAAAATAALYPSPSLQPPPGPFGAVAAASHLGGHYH
In short: as §1

CRX = CRX (Homo sapiens, UniProt O43186 1-299); conditions: protein: recombinant; tags: N-terminal GST; dsDNA, one strand shown
In short: as §1

ETV1, sequence (P50549 whole entry): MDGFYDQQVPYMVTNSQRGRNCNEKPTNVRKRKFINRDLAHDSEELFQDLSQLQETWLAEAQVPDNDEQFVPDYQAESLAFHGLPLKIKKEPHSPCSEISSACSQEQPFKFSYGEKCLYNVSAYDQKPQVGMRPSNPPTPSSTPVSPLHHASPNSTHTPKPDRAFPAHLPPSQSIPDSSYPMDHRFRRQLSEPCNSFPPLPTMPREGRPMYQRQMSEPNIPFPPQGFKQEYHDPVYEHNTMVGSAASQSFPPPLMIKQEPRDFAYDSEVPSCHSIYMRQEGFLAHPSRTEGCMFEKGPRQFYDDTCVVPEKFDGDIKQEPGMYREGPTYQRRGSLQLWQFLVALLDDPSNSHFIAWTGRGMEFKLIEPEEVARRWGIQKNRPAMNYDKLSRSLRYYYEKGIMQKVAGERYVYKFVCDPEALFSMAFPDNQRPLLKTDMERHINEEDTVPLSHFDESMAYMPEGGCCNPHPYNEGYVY
ELF4, sequence (Q99607 whole entry): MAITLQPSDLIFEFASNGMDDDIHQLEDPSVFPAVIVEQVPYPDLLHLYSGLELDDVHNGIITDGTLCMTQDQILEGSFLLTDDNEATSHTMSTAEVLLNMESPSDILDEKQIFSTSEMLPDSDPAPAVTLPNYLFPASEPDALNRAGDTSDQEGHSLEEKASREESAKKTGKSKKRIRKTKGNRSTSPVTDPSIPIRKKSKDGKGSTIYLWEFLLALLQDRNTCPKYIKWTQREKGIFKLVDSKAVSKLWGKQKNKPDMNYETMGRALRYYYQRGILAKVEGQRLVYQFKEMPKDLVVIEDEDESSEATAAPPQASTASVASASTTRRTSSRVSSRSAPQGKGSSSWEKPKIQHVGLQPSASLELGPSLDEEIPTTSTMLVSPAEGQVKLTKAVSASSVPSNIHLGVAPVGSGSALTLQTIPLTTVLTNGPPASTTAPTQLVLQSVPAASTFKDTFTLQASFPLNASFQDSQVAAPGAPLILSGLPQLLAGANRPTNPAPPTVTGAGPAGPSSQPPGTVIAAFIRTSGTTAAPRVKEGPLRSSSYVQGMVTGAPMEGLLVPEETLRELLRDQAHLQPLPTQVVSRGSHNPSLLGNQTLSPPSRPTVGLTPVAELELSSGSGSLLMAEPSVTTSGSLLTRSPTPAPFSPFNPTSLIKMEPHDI
ELF1, sequence (P32519 whole entry): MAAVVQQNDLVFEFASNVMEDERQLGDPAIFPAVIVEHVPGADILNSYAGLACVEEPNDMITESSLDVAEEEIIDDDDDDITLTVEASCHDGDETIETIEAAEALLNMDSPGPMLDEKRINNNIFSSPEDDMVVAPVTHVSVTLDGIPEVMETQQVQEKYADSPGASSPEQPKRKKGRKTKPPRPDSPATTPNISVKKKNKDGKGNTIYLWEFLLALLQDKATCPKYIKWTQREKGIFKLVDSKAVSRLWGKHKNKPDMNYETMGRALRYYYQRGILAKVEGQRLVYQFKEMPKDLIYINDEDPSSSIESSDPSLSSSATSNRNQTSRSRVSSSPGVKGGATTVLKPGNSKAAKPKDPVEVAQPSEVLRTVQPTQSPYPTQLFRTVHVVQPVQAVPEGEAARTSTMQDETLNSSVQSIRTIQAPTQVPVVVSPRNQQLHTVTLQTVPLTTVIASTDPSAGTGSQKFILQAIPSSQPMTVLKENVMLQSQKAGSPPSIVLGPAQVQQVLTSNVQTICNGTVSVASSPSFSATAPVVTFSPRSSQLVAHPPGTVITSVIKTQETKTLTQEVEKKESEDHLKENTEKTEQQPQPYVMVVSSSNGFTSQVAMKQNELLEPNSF
HSF1, sequence (Q00613 whole entry): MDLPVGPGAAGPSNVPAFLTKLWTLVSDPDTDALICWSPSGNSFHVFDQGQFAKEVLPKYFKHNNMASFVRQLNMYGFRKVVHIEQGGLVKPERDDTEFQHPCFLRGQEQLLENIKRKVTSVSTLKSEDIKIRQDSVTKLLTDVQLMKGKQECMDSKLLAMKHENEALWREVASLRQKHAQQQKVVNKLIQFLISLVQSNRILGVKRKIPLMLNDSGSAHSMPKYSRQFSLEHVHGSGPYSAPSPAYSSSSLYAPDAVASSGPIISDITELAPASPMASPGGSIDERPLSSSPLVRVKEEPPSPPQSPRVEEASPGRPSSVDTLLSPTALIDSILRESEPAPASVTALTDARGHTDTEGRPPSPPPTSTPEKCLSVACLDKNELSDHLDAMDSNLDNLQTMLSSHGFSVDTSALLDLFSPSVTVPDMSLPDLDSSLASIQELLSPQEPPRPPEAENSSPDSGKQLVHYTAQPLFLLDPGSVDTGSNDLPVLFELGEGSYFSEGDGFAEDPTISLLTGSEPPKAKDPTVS
ETV5, sequence (P41161 whole entry): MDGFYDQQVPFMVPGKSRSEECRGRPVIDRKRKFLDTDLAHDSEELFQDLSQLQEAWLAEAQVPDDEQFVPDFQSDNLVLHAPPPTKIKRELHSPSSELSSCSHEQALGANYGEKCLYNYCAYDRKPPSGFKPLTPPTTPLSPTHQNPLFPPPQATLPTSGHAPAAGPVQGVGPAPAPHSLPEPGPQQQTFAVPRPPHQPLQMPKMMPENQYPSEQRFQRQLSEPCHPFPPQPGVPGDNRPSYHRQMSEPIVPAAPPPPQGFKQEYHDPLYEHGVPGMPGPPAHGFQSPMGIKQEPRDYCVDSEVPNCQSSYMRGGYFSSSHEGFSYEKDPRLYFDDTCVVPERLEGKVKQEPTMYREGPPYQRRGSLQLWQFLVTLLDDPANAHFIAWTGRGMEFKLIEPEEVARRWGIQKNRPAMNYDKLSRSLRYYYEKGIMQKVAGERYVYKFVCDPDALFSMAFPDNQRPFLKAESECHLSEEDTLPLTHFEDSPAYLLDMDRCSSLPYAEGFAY
CRX, sequence (O43186 whole entry): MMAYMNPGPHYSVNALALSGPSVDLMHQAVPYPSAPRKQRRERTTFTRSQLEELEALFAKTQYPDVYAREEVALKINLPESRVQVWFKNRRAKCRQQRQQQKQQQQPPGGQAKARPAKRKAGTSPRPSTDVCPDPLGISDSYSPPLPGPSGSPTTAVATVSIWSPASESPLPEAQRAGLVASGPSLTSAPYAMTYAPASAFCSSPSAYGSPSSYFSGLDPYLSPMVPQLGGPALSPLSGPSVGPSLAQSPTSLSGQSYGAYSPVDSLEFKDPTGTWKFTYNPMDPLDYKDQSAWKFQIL

Sequence	binding signal (FLI1)	binding signal (ELK1)	binding signal (GABPA)	binding signal (ERG)	binding signal (ELF1)	binding signal (SPI1)	binding signal (ETV5)	binding signal (HSF1)	binding signal (SPIC)	binding signal (ELF4)	binding signal (ELK4)	binding signal (ETV2)	binding signal (ETV1)	binding signal (EHF)	binding signal (ELK3)	binding signal (FEV)	binding signal (CRX)
CAGATG	1.05 fold enrichment (6-mer frequency, TF over GST control)	1.09 fold enrichment (6-mer frequency, TF over GST control)	1.04 fold enrichment (6-mer frequency, TF over GST control)	1.09 fold enrichment (6-mer frequency, TF over GST control)	1.08 fold enrichment (6-mer frequency, TF over GST control)	1 fold enrichment (6-mer frequency, TF over GST control)	1.01 fold enrichment (6-mer frequency, TF over GST control)	1.01 fold enrichment (6-mer frequency, TF over GST control)	1.12 fold enrichment (6-mer frequency, TF over GST control)	1.02 fold enrichment (6-mer frequency, TF over GST control)	1.06 fold enrichment (6-mer frequency, TF over GST control)	1.01 fold enrichment (6-mer frequency, TF over GST control)	1.01 fold enrichment (6-mer frequency, TF over GST control)				
TTGGCT	1.15 fold enrichment (6-mer frequency, TF over GST control)	1.07 fold enrichment (6-mer frequency, TF over GST control)			1.13 fold enrichment (6-mer frequency, TF over GST control)		1.05 fold enrichment (6-mer frequency, TF over GST control)	1.03 fold enrichment (6-mer frequency, TF over GST control)	1.02 fold enrichment (6-mer frequency, TF over GST control)	1.08 fold enrichment (6-mer frequency, TF over GST control)	1.21 fold enrichment (6-mer frequency, TF over GST control)	1.07 fold enrichment (6-mer frequency, TF over GST control)	1.02 fold enrichment (6-mer frequency, TF over GST control)	1.12 fold enrichment (6-mer frequency, TF over GST control)	1 fold enrichment (6-mer frequency, TF over GST control)	1.17 fold enrichment (6-mer frequency, TF over GST control)	1.33 fold enrichment (6-mer frequency, TF over GST control)
